Data reported in PubChem BioAssay.
Calls of active or inactive are those of the source. Unless noted, no rule for the calls is given here.

Experiments:
[1] = test system: Wnt5a (protein binding on small-molecule microarray); assay: Wnt5a binders on small-molecule microarray, primary screen, biophysical, 635/667 nm fluorescence (AID 1142); settings: 635 nm fluorescence, higher = more signal;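 also: fluorescence read at 667 nm with signal to noise per printed feature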
[2] = cell viability in Huh7 cells, primary screen, cytotoxicity control for HCV replication inhibitor project, CellTiter-Glo luminescence, basal, 48 h (AID 1143); settings: Huh7 HCV replicon, higher = more signal, called active from +8 up or from −8 down;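 also: Huh7 hepatoma cells carrying a hepatitis C replication reporter with no stimulus; test concentration not given here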
[3] = P. aeruginosa biofilm formation inhibitors, primary screen, PAO1 strain, BacTiter-Glo luminescence, LB-PBS (AID 1144); settings: 12 h, higher = more signal
[4] = CREB reporter modulators without forskolin, primary screen, cell-based, PC12, CRE-LacZ reporter, unstimulated (AID 1145); settings: no forskolin, luminescence, 4.5 h, higher = more signal, called active from +8 up or from −8 down
[5] = CREB reporter modulators under forskolin, primary screen, cell-based, PC12, CRE-LacZ reporter, forskolin-stimulated (AID 1146); settings: luminescence, 4.5 h, higher = more signal, called active from +8 up or from −8 down;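 also: PC12 cells with 6xCRE LacZ reporter stimulated by forskolin 10 µM; beta-galactosidase reporter signal reflecting CREB driven transcription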
[6] = target: Streptavidin (Streptomyces avidinii) (UniProt P22629); assay: streptavidin binders on small-molecule microarray, primary screen, artefact control for SMM compound annotation, biophysical, 635/667 nm fluorescence (AID 1147); settings: streptavidin binding, higher = more signal;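 also: signal reflects streptavidin binding to arrayed compounds as a control protein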
[7] = small-molecule binders of probe aInhba, primary screen, biochemical, small-molecule microarray, 635/667 nm fluorescence (AID 1148); settings: higher = more signal;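 also: score merges 667nm spot fluorescence with signal-to-noise for antibody binding to printed compounds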
Torsin-1A (Homo sapiens) [8] = target: Torsin-1A (Homo sapiens) (UniProt O14656); assay: torsin A binders from cell lysate, primary screen, small-molecule microarray, wild-type, 635/667 nm (AID 1149); settings: COS7 hTOR1A-WT lysate, 635 nm fluorescence, higher = more signal
Torsin-1A (Homo sapiens) [9] = target: Torsin-1A (Homo sapiens) (UniProt O14656); assay: small-molecule binders of mutant TOR1A in lysate, primary screen, cell lysate, small-molecule microarray, COS7 lysate, 635/667 nm fluorescence (AID 1150); settings: COS7 hTOR1A mutant lysate, 635 nm fluorescence, higher = more signal;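 also: score pools 667 nm emission and signal to noise measuring lysate protein binding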
[10] = test system: Sonic hedgehog protein (Shh); assay: small-molecule binders of Shh protein, primary screen, biochemical, small-molecule microarray, 635/667 nm fluorescence (AID 1151); settings: small-molecule microarray binding, 635 nm fluorescence; higher = more signal;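 also: Shh protein binding to compounds spotted on small-molecule microarray slides; score combines spot fluorescence intensity with signal-to-noise across triplicate slides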
[11] = E. coli DRC41 culture turbidity changes, primary screen, E. coli filamentation inducer project, strain DRC41, OD650, 48 h (AID 1152);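 also: E. coli MC1000 strain DRC41 lacking acrAB efflux pump and sulA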; settings: E. coli DRC41 (acrAB sulA), higher = more signal, called active from +8 up or from −8 down
[12] = small-molecule binders of probe aLefty1, primary screen, biochemical, small-molecule microarray, 635/667 nm fluorescence (AID 1153); settings: higher = more signal;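 also: score merges spot fluorescence with signal-to-noise ratio from the scanned slide images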
[13] = PSAC antagonists in infected red cells, primary screen, cell-based, P. falciparum Indochina, OD700, 1 h (AID 1154); settings: P. falciparum Indochina infected RBC osmotic lysis, higher = more signal, called active from +8 up or from −8 down
[14] = PSAC antagonists in infected red cells, primary screen, cell-based, P. falciparum Indochina, OD700, 2 h (AID 1155);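 also: lysis reports solute entry through the parasite surface anion channel PSAC; channel blockers reduce lysis of infected cells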; settings: P. falciparum Indochina infected erythrocytes, osmotic lysis OD700; higher = more signal, called active from +8 up or from −8 down
[15] = osmotic lysis modulators in infected erythrocytes, primary screen, PSAC antagonist project, cell-based, P. falciparum Indochina, OD700, 3 h (AID 1156); settings: higher = more signal, called active from +8 up or from −8 down
[16] = PSAC antagonists in infected red cells, primary screen, cell-based, P. falciparum Indochina, OD700, 18 h (AID 1157); settings: P. falciparum Indochina infected erythrocytes, osmotic lysis OD700, 18 h; higher = more signal, called active from +8 up or from −8 down
[17] = modulators of S6 phosphorylation in cells, primary screen, cell-based, A549, cytoblot, luminescence, serum-stimulated (AID 1158); settings: A549 phospho-S6 cytoblot, 5 h, higher = more signal;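 also: serum-stimulated A549 lung adenocarcinoma cells; signal is phosphorylated S6 detected by cytoblot immunostaining with HRP secondary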
[18] = target: NADPH oxidase 2 (Homo sapiens) (UniProt P04839); assay: NOX2-dependent H2O2 signal modulators, primary screen, NOX inhibitor project, cell-based, HEK293-NOX2, PMA-stimulated, Amplex Red fluorescence (AID 1159); settings: 45 min, higher = more signal, called active from +8 up or from −8 down; also: test concentration not given here
[19] = target: NADPH oxidase 4 (Homo sapiens) (UniProt Q9NPH5); assay: NOX4-dependent H2O2 signal modulators, primary screen, NOX inhibitor project, cell-based, HEK293-NOX4, tetracycline-induced, Amplex Red fluorescence (AID 1160); settings: 45 min, higher = more signal, called active from +8 up or from −8 down
[20] = target: NADPH oxidase 5 (Homo sapiens) (UniProt Q96PH1); assay: NOX5-dependent H2O2 signal modulators, primary screen, NOX inhibitor project, cell-based, HEK293-NOX5, Amplex Red fluorescence (AID 1161); settings: HEK293-NOX5, ionomycin, 45 min, higher = more signal
Chain of NADPH oxidase 5 (Homo sapiens) (Q96PH1 whole entry, looked up): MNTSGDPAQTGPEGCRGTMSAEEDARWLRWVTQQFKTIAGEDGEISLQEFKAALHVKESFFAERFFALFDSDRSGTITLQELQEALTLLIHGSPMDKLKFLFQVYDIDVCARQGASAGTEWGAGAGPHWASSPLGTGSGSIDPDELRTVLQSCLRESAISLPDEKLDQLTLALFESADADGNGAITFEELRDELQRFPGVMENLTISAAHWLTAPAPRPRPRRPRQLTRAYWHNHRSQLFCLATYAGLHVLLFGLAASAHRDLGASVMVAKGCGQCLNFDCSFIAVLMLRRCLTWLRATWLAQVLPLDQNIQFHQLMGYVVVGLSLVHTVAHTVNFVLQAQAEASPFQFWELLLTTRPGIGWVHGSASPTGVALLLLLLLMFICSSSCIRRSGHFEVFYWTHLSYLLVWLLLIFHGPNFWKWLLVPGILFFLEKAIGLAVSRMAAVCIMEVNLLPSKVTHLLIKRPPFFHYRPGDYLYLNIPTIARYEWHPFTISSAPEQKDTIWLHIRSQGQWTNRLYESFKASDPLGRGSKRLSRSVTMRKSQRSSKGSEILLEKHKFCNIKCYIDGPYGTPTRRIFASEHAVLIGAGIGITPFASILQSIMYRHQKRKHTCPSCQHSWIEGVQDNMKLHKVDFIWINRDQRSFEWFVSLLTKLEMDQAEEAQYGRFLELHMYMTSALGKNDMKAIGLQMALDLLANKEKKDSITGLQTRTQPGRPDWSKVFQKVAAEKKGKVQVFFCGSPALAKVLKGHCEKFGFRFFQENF

Chain of NADPH oxidase 4 (Homo sapiens) (Q9NPH5 whole entry, looked up): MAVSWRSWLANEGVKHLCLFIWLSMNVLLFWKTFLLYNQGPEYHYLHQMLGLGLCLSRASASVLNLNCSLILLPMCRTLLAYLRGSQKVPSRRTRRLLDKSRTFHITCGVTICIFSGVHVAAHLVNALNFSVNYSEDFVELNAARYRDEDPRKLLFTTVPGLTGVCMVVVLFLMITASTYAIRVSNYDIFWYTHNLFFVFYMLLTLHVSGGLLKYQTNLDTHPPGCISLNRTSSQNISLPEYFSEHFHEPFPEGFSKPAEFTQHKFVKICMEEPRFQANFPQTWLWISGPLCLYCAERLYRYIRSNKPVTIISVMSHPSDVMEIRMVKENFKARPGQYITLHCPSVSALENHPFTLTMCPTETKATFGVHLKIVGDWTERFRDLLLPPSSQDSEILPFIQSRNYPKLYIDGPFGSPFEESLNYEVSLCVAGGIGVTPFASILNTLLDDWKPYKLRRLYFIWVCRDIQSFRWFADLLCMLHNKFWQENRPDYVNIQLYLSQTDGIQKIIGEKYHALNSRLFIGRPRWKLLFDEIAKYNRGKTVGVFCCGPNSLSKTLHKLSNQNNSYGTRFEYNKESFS
Chain of Torsin-1A (Homo sapiens) (O14656 whole entry, looked up): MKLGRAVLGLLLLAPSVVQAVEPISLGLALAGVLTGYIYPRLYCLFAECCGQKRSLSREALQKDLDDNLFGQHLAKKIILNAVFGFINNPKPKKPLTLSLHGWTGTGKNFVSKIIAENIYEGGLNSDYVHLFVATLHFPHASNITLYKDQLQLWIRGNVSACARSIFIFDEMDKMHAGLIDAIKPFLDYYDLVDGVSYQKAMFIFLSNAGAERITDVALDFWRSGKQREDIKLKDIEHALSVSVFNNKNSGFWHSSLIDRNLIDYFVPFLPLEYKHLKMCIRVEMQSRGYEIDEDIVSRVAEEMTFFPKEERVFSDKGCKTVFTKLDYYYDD
Chain of NADPH oxidase 2 (Homo sapiens) (P04839 whole entry, looked up): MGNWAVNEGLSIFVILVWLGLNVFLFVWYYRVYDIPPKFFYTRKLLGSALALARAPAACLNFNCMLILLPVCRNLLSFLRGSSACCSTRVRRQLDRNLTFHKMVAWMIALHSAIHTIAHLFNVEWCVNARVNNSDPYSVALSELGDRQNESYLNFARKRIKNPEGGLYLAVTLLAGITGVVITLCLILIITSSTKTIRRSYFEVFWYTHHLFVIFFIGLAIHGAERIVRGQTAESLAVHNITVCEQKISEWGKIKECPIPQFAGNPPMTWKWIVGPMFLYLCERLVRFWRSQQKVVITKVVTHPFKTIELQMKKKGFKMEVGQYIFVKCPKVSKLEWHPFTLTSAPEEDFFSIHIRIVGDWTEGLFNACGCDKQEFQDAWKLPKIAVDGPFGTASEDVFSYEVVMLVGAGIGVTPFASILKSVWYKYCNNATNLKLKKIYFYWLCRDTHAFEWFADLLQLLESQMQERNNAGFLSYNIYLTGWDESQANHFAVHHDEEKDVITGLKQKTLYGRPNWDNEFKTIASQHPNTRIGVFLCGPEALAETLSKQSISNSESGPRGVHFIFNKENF
Chain of Streptavidin (Streptomyces avidinii) (P22629 whole entry, looked up): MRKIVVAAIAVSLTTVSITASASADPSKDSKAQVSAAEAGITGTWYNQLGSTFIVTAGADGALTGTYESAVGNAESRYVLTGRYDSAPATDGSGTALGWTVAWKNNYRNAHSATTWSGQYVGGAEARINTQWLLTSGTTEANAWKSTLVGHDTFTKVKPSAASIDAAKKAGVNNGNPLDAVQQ

SMILES | composite z-score [1] | z-score [2] | z-score [3] | z-score [4] | z-score [5] | composite z-score [6] | composite z-score [7] | composite z-score (Torsin-1A (Homo sapiens) [8]) | composite z-score (Torsin-1A (Homo sapiens) [9]) | composite z-score [10] | z-score [11] | composite z-score [12] | z-score [13] | z-score [14] | z-score [15] | z-score [16] | z-score [17] | z-score [18] | z-score [19] | z-score [20]
COc1ccc(CCNC(=O)[C@@]2(Sc3ccc(C)cc3)CC(=O)N(C(C)C)[C@@H]2c2ccc(CO)cc2I)cc1 | -0.161 | -0.887 (inactive) | 0.844 (inactive) | -0.295 (inactive) | 0.652 (inactive) | -0.738 | -0.0986 | 0.0086 | -0.622 | -0.156 | -0.0322 (inactive) | -0.104 | 5.56 (inactive) | 0.428 (inactive) | 0.445 (inactive) | -0.135 (inactive) | 0.394 | 0.446 (inactive) | -0.641 (inactive) | 1.22
COCCOC(=O)N1C(=O)[C@@]2(c3cc(C#CCCO)ccc31)[C@H](C(N)=O)[C@H]1C(=O)O[C@H](c3ccccc3)[C@H](c3ccccc3)N1[C@@H]2c1ccc(O)cc1 | 0.186 | 0.505 (inactive) | 0.676 (inactive) | -0.602 (inactive) | -0.702 (inactive) | -0.36 | -0.163 | -0.192 | -0.176 | -0.412 | -0.903 (inactive) | -0.15 | 2.44 (inactive) | 0.213 (inactive) | -0.458 (inactive) | -0.0317 (inactive) | -0.237 | 0.463 (inactive) | 0.561 (inactive) | 0.728
O=C1N[C@@H](Cc2ccccc2)C(=O)N2[C@@H]1C[C@@H](C(=O)O)[C@H]2c1cccc(OCCO)c1 | 0.0465 | -0.333 (inactive) | -0.965 (inactive) | 0.692 (inactive) | 0.321 (inactive) | 0.0555 | -0.128 | 1.14 | 0.719 | 1.77 | 0.931 (inactive) | 0.0903 | 6.39 (inactive) | 1.12 (inactive) | -2.03 (inactive) | 0.375 (inactive) | 1.17 | -2.21 (inactive) | -2.89 (inactive) | -0.102
Cc1ccc([C@@H]2C[C@@H](Sc3ccccc3)[C@H](C(=O)O)CN2S(=O)(=O)c2ccc(C)cc2)cc1 | 0.387 | -0.758 (inactive) | -0.606 (inactive) | -0.676 (inactive) | 0.762 (inactive) | 1.39 | 0.122 | 0.877 | 0.244 | -0.053 | -1.07 (inactive) | 0.481 | 1.87 (inactive) | 0.835 (inactive) | -1.16 (inactive) | 0.759 (inactive) | -0.512 | 2.06 (inactive) | -1.97 (inactive) | -0.41
C=C(C(=O)CC[C@@H](OC(=O)c1cccnc1)c1ccccc1OCCO)C(C)C | -0.0008 | -1.25 (inactive) | -0.0644 (inactive) | 8.13 (active) | 1.17 (inactive) | -0.405 | -0.0112 | 0.784 | 0.962 | 1.37 | 0.151 (inactive) | 0.106 | 15.1 (active) | 2.08 (inactive) | 0.759 (inactive) | 0.601 (inactive) | 0.149 | -0.551 (inactive) | -0.118 (inactive) | -1.34
O=C1C[C@]2(c3ccc([N+](=O)[O-])cc3)C(=O)N(CC(F)(F)F)c3cc(CO)ccc3[C@H]2N1C1CCCCC1 | -0.446 | 0.465 (inactive) | 1.43 (inactive) | -0.412 (inactive) | -0.496 (inactive) | -0.463 | -0.0598 | -0.628 | -0.611 | -0.444 | 0.983 (inactive) | -0.233 | -0.524 (inactive) | 0.345 (inactive) | 0.503 (inactive) | 0.133 (inactive) | -0.116 | -0.502 (inactive) | 0.00678 (inactive) | 0.428
COC(=O)[C@@]1(Cc2ccc(OC)cc2)[C@H]2c3cc(C(=O)N4CCCC4)n(Cc4ccc(O)c(OC)c4)c3C[C@H]2CN1C(=O)c1ccccc1 | 1.22 | -1.28 (inactive) | -0.117 (inactive) | 0.962 (inactive) | 0.549 (inactive) | 2.18 | 1.21 | -0.208 | 0.669 | -0.466 | -0.703 (inactive) | 0.622 | 5.08 (inactive) | 0.722 (inactive) | 1.04 (inactive) | 0.739 (inactive) | 0.299 | -2.31 (inactive) | -4.7 (inactive) | -4.33
NCCCCCNC(=O)[C@@H]1C[C@@H]2C(=O)N[C@@H](Cc3ccccc3)C(=O)N2[C@@H]1c1ccc(O)cc1 | 0.0588 | 0.0478 (inactive) | -0.35 (inactive) | 0.281 (inactive) | -0.629 (inactive) | 1.38 | 0.174 | 0.202 | 0.394 | 1.2 | -1.16 (inactive) | 0.176 | 1.24 (inactive) | 0.24 (inactive) | -0.648 (inactive) | -0.116 (inactive) | -0.358 | 0.713 (inactive) | 0.539 (inactive) | -0.657
CN1C(=O)C2C=CC(C(O)c3ccco3)N(Nc3ccccc3)C2C1=O (stereo not given) | 0.148 | 1.11 (inactive) | -0.197 (inactive) | -0.133 (inactive) | 0.0834 (inactive) | 0.437 | -0.0131 | 0.336 | -0.59 | 0.59 | -1.63 (inactive) | 0.335 | 0.233 (inactive) | 0.742 (inactive) | -0.283 (inactive) | 1.34 (inactive) | -1.2 | -1.76 (inactive) | -3.72 (inactive) | -2.54
